Results from the supplement of paper PMC11006884.
Of roughly 6,500 targets only a part is listed; those with a hit were picked by preference. About 2% of all pairs of compound and target were hits.

compound: COC(=O)C#Cc1ccccc1 [methyl 3-phenylpropiolate]; assay: log2 ratio of iodoacetamide-alkyne labeling of the cysteine site, DMSO over compound (competition); higher = stronger covalent engagement of the cysteine by the compound, active = 1 or more; conditions: 500 µM; treatment time 1 h; system: HEK293T cell lysate
In short: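 HEK293T lysate at 2 mg/mL was treated with vehicle or electrophile (500 µM) for 1 h at ambient temperature, then labelled with iodoacetamide alkyne (1 h), clicked to sCIP-TMT reagents, pooled, digested with trypsin overnight at 37 °C, enriched on streptavidin and eluted with acid. Peptides were analysed by Orbitrap Eclipse LC-MS/MS with FAIMS and quantified in FragPipe, using duplicate channels and three replicates, with cysteines quantified in only one replicate excluded. The log2 competition ratio for each cysteine is the mean control-channel reporter intensity divided by the mean compound-channel reporter intensity.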

Sequence of UniProt P57740 (P57740 whole entry): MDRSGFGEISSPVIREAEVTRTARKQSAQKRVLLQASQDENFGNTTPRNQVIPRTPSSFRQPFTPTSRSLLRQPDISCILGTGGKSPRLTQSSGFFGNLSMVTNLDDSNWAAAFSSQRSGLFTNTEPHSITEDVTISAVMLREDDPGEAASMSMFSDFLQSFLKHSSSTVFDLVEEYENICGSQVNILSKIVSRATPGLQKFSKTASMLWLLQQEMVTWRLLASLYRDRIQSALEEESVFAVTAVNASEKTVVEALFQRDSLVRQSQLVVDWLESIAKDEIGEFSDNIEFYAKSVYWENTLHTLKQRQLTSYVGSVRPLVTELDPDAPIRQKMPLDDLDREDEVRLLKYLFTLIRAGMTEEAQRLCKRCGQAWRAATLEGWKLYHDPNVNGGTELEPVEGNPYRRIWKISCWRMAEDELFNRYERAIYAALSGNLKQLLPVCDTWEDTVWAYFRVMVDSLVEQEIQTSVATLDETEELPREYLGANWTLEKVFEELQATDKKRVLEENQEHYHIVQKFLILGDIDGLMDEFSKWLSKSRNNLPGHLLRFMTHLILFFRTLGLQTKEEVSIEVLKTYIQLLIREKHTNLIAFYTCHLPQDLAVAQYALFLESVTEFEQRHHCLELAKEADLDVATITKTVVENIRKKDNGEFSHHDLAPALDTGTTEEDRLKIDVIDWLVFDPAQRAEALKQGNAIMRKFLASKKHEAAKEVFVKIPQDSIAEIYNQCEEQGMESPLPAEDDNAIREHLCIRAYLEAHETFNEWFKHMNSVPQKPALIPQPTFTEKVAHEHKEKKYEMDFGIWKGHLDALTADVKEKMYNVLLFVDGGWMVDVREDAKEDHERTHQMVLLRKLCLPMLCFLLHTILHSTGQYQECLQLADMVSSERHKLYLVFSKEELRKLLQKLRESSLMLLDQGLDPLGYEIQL
Sequence of UniProt Q02241 (Q02241 whole entry, looked up): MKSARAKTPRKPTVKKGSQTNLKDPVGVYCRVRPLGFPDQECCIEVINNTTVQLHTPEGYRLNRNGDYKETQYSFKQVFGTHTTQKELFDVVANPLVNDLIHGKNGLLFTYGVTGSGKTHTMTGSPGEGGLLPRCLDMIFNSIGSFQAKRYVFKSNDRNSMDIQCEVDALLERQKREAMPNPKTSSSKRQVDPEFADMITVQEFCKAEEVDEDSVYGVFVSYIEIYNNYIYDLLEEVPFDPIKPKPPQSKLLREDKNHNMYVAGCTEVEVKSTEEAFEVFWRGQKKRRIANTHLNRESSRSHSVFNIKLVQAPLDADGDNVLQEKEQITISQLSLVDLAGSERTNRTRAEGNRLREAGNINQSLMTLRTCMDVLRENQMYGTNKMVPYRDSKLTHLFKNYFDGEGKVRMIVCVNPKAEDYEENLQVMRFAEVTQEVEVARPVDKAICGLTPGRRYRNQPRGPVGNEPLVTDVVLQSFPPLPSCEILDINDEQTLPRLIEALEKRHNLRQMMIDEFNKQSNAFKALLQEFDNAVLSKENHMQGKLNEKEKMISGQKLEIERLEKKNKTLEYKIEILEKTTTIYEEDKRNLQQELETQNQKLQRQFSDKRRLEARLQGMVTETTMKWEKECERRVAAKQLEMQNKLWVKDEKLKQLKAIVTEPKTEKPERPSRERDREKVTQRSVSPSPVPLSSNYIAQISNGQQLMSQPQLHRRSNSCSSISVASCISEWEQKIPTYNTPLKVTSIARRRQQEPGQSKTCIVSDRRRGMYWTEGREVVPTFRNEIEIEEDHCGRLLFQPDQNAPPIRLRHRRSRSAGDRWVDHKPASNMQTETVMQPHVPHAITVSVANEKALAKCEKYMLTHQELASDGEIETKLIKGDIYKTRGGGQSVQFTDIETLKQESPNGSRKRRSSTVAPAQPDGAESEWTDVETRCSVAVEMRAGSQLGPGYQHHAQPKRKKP
Sequence of UniProt Q08379 (Q08379 whole entry): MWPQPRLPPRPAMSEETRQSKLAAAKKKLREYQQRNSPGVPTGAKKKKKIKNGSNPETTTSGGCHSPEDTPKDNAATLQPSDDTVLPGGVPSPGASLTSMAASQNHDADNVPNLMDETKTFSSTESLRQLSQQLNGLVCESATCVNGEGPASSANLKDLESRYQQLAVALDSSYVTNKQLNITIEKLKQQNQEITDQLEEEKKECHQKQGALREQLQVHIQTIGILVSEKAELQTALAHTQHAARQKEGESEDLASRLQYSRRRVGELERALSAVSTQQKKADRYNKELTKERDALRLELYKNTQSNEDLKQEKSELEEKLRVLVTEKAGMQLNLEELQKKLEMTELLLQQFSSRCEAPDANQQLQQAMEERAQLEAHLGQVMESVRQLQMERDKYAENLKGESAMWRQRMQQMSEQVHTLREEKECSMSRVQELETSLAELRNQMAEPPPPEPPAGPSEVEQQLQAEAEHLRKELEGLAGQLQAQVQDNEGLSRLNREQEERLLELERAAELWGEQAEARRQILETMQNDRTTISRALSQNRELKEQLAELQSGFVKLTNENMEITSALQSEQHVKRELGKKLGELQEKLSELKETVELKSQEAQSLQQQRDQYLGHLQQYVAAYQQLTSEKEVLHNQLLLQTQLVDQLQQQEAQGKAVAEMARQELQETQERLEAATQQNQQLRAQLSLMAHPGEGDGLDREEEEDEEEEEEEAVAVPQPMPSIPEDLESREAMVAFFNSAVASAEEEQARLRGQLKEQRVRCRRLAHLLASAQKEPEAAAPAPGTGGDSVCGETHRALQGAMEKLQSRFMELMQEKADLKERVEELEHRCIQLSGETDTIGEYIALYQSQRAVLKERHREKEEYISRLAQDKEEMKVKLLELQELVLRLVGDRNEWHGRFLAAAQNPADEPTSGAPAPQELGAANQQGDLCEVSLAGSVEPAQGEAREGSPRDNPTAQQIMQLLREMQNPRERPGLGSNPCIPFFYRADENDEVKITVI
Sequence of UniProt Q14694 (Q14694 whole entry, looked up): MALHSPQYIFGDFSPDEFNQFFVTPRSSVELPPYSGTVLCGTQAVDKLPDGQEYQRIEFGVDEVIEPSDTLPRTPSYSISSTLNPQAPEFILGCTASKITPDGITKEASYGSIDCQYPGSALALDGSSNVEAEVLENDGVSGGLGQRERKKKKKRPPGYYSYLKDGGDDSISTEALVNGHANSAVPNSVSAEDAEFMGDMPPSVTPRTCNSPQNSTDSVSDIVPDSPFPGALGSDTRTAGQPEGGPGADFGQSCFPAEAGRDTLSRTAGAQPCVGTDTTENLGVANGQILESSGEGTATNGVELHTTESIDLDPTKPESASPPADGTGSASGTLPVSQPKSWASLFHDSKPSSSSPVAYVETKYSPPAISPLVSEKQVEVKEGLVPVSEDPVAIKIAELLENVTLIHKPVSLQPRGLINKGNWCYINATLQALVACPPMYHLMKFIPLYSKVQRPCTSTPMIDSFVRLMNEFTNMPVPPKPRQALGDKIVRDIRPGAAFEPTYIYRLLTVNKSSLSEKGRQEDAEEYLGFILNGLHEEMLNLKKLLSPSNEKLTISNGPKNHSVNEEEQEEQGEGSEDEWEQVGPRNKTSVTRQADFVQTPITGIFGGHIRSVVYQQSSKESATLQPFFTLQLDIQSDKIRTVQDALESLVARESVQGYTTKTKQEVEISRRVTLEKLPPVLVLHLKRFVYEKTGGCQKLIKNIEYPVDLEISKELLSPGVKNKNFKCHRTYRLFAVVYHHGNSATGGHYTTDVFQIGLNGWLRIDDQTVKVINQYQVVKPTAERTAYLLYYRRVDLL
Sequence of UniProt Q15022 (Q15022 whole entry, looked up): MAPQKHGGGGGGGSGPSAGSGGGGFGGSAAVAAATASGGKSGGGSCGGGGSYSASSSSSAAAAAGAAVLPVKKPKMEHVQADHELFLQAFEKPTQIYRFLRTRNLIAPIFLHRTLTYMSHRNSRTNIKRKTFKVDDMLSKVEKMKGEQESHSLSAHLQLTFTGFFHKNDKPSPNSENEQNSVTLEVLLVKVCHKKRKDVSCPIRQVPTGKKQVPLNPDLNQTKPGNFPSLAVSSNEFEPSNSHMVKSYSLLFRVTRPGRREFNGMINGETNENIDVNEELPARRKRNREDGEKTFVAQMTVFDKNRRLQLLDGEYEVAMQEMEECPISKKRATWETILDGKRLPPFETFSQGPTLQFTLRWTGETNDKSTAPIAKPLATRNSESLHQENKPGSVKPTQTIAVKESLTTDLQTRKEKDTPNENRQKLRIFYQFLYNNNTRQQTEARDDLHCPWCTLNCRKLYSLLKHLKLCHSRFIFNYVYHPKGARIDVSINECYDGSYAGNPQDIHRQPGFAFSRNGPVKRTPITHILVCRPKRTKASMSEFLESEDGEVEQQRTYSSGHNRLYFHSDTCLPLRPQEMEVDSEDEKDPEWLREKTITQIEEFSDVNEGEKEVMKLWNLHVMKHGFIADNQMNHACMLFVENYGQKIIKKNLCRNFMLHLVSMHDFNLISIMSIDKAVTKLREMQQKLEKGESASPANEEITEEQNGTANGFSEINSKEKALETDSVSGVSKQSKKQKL
Sequence of UniProt Q12874 (Q12874 whole entry, looked up): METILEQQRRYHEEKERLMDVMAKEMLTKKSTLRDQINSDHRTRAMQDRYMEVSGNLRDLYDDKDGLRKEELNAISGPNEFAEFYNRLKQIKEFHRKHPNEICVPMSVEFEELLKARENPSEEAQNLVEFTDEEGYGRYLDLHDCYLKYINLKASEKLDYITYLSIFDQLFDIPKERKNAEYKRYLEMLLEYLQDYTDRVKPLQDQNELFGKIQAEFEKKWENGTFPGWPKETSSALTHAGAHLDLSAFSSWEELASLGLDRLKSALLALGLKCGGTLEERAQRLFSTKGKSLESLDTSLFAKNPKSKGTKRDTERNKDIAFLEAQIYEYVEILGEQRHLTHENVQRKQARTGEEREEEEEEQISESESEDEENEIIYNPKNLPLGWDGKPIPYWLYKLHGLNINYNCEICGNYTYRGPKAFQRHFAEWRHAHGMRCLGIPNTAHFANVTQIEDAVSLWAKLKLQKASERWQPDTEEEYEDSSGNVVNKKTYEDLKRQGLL

| Target | log2 ratio of iodoacetamide-alkyne labeling |
| --- | --- |
| NUP107 C78 (UniProt P57740) | 0.705 (inactive) |
| GSTO1 C32 (UniProt P78417) | 2.51 (active) |
| USP10 C254 (UniProt Q14694) | 0.49 (inactive) |
| UniProt Q02750_C376 | -0.129 (inactive) |
| SUZ12 C325 (UniProt Q15022) | 1.07 (active) |
| PRDX4 C51 (UniProt Q13162) | 1.66 (active) |
| PITRM1 C780 (UniProt Q5JRX3) | 0.31 (inactive) |
| SUCLG1 C172 (UniProt P53597) | 1.72 (active) |
| UniProt P60891_C41 | -0.0365 (inactive) |
| GOLGA2 C794 (UniProt Q08379) | 1.07 (active) |
| KIF23 C42 (UniProt Q02241) | 0.234 (inactive) |
| MAP7D1 C361 (UniProt Q3KQU3) | 1.65 (active) |
| SF3A3 C103 (UniProt Q12874) | 0.188 (inactive) |
